From the supplement of paper PMC10849652
The full data set covers some 8,800 targets. This sample favours those with a hit. About 0.5% of all pairs of compound and target were hits.

What was measured:
Assay in all cases: log2 fold change, soluble protein after heating vs DMSO (PISA); higher = thermal stabilisation; K562 lysate, 10 uM; active = over 0.2 and 3.5 SD of the protein, either way, in both replicates (recomputed)
erlotinib = compound: C#Cc1cccc(Nc2ncnc3cc(OCCOC)c(OCCOC)cc23)c1 [erlotinib]
In short: (§1)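 K562 pellets were dounce-homogenised in PBS pH 7.4 with 1 mM MgCl2, and the crude extract at 1 mg/mL protein was treated with 10 μM compound for 30 min. Aliquots were heated for 3 min across 48°C-58°C, pooled, and brought to 0.5% NP-40 at 4°C; soluble protein was the supernatant after 21,000xg for 90 min. Soluble protein was quantified by TMTpro 16plex LC-MS/MS with channel sums equalised, and reported as log2 fold change in thermal stability against DMSO controls, with values from duplicates.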

[1] = compound: C/C(=N\NC(=O)C1=CC(=CC=C1)S(=O)(=O)N2CCOCC2)/C3=C(C=CC(=C3)Cl)O
In short: as §1

[2] = compound: C1=CC(=CC=C1C2=NC3=C(N2)C=C(C=C3)C(=O)N)OC4=CC=C(C=C4)Cl
In short: as §1

[3] = compound: C1=CC2=C(C=CC(=C2)/C=C\3/C(=O)NC(=NCC4=CC=CS4)S3)N=C1
In short: as §1

[4] = compound: C1=CC2=NC=CN=C2C=C1/C=C/3\C(=O)NC(=O)S3
In short: as §1

[5] = compound: C1=CC=C(C=C1)C2=NC(=C(N2)C3=CC=NC=C3)C4=CC(=C(C=C4)Cl)O
In short: as §1

[6] = compound: C1=CC=C2C(=C1)C3=NNC4=CC=CC(=C43)C2=O
In short: as §1

[7] = compound: C1CCN(C1)C(=O)NC2=CC=CC(=C2)NC3=NC=C(C(=N3)NCCC4=CN=CN4)Br
In short: as §1

[8] = compound: C1CN(CCC1(CC2=CC=C(C=C2)Cl)N)C3=NC=NC4=C3C=CN4
In short: as §1

IRAK-1-4 Inhibitor I = compound: C1COCCN1CCN2C3=CC=CC=C3N=C2NC(=O)C4=CC(=CC=C4)[N+](=O)[O-] [IRAK-1-4 Inhibitor I]
In short: as §1

ibrutinib = compound: C=CC(=O)N1CCC[C@@H](n2nc(-c3ccc(Oc4ccccc4)cc3)c3c(N)ncnc32)C1 [ibrutinib]
In short: as §1

[9] = compound: CC(=O)c1cnc2ccc(-c3cc(Cl)c(O)c(Cl)c3)nc2c1N[C@H]1CC[C@H](CN(C)C)CC1
In short: as §1

ralimetinib = compound: CC(C)(C)Cn1c(N)nc2ccc(-c3[nH]c(C(C)(C)C)nc3-c3ccc(F)cc3)nc21 [ralimetinib]
In short: as §1

[10] = compound: CC(C)(O)CC(=O)NCCn1ccc2ncnc(Nc3ccc(Oc4cccc(C(F)(F)F)c4)c(Cl)c3)c21
In short: as §1

[11] = compound: CC(C)C1=C2N=C(C=C(N2N=C1)NCC3=CC=CC=C3)NCCCCCCN
In short: as §1

[12] = compound: CC1=C(C(CC(=O)N1)C2=CC=C(C=C2)C(F)(F)F)C(=O)NC3=C(C=C4C(=C3)C=NN4)F
In short: as §1

[13] = compound: CC1=C(C2=C(C=C1)C(=O)C3=CC=CC=C3N2CCCN)C
In short: as §1

[14] = compound: CC1=C(C=C(C=C1)NC(=O)C2=CC(=CC=C2)C(C)(C)C#N)NC3=CC4=C(C=C3)N=CN(C4=O)C
In short: as §1

[15] = compound: CC1=C(C=C(C=C1)NC(=O)C2=CC(=CC=C2)N(C)C)NC(=O)C3=CC=C(C=C3)O
In short: as §1

[16] = compound: CC1=CC=C(C=C1)SC2=C3C=C(SC3=CN=C2)C(=O)N
In short: as §1

Measured: log2 fold change

ZHX1 (UniProt Q9UKY1)
inactive: erlotinib 0.02 | [1] -0.094 | [2] 0.082 | [3] 0.051 | [4] -0.027 | [5] -0.027 | [6] -0.077 | [7] -0.119 | [8] 0.026 | IRAK-1-4 Inhibitor I -0.055 | ibrutinib -0.026 | [9] 0.015 | ralimetinib -0.007 | [10] 0.034 | [11] 0.127 | [12] 0.109 | [13] -0.144 | [14] -0.053 | [15] 0.024 | [16] -0.013

ZNF217 (UniProt O75362)
inactive: erlotinib -0.014 | [1] -0.043 | [2] 0.06 | [3] -0.132 | [4] -0.004 | [5] 0.027 | [6] -0.162 | [7] -0.014 | [8] 0.028 | IRAK-1-4 Inhibitor I 0.007 | ibrutinib -0.033 | [9] 0.053 | ralimetinib 0.017 | [10] -0.014 | [11] -0.061 | [12] -0.005 | [13] -0.022 | [14] 0.002 | [15] 0.025 | [16] -0.031

VCPIP1 (UniProt Q96JH7)
inactive: erlotinib -0.054 | [1] -0.04 | [2] -0.002 | [3] 0.053 | [4] -0.037 | [5] 0.041 | [6] 0.006 | [7] 0 | [8] 0.038 | IRAK-1-4 Inhibitor I -0.035 | ibrutinib 0.002 | [9] 0.01 | ralimetinib 0.009 | [10] 0.011 | [11] -0.029 | [12] -0.021 | [13] -0.05 | [14] -0.007 | [15] 0.048 | [16] -0.017

UXT isoform 2 (UniProt Q9UBK9)
inactive: erlotinib 0.012 | [1] -0.036 | [2] 0.033 | [3] 0.021 | [4] -0.054 | [5] 0.035 | [6] 0.012 | [7] -0.033 | [8] 0.186 | IRAK-1-4 Inhibitor I 0.007 | ibrutinib -0.078 | [9] -0.018 | ralimetinib -0.063 | [10] -0.075 | [11] 0.006 | [12] -0.035 | [13] -0.091 | [14] 0 | [15] -0.015 | [16] -0.032

XPOT (UniProt O43592)
inactive: erlotinib 0.017 | [1] -0.013 | [2] -0.041 | [3] -0.003 | [4] 0.032 | [5] -0.011 | [6] -0.021 | [7] -0.004 | [8] 0.025 | IRAK-1-4 Inhibitor I 0.016 | ibrutinib -0.012 | [9] 0.009 | ralimetinib 0.006 | [10] -0.038 | [11] -0.014 | [12] 0 | [13] 0.013 | [14] 0.016 | [15] 0.007 | [16] 0.018

UQCRC2 (UniProt P22695)
UniProt P22695, sequence (P22695 whole entry, looked up): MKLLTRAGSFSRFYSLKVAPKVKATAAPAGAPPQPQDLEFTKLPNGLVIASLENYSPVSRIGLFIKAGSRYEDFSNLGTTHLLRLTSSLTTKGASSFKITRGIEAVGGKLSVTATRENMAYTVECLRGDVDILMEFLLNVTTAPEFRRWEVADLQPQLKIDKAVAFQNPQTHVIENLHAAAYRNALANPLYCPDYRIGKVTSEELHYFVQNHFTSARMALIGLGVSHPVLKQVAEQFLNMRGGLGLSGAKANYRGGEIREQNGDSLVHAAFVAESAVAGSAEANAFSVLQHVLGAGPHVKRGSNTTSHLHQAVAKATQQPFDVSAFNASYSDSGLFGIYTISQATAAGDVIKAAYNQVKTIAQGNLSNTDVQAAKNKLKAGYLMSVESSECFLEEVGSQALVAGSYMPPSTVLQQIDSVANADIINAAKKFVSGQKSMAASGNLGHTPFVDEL
inactive: erlotinib 0 | [1] -0.029 | [2] 0.006 | [3] -0.005 | [4] -0.019 | [5] 0.01 | [6] 0.013 | [7] -0.001 | [8] 0.019 | IRAK-1-4 Inhibitor I 0.014 | ibrutinib -0.022 | [9] 0.001 | ralimetinib 0.005 | [10] -0.04 | [11] -0.005 | [12] -0.001 | [13] 0.012 | [14] 0.029 | [15] 0.003 | [16] -0.013

ZNHIT6 (UniProt Q9NWK9)
UniProt Q9NWK9, sequence (Q9NWK9 whole entry, looked up): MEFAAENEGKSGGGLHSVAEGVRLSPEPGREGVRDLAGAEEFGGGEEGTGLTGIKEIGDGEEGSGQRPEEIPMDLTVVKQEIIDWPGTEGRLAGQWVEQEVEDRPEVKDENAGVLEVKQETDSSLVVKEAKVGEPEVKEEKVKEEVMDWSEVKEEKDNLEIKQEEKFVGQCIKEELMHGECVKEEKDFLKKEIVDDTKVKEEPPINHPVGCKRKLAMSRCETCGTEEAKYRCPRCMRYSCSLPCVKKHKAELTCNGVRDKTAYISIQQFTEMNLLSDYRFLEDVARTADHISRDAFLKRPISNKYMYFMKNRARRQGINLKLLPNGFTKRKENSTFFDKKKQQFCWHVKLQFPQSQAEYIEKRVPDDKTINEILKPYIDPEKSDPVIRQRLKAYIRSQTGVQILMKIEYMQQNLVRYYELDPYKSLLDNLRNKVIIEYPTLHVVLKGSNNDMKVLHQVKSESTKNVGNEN
inactive: erlotinib 0.059 | [1] 0.475 | [2] 0.062 | [3] 0.024 | [4] -0.007 | [5] -0.008 | [6] -0.068 | [7] 0 | [8] 0.014 | IRAK-1-4 Inhibitor I 0.003 | ibrutinib -0.01 | [9] -0.097 | ralimetinib -0.032 | [10] 0.005 | [11] 0.001 | [12] 0.036 | [13] -0.02 | [14] 0.032 | [15] 0.018 | [16] -0.029

USP16 (UniProt Q9Y5T5)
inactive: erlotinib -0.002 | [1] -0.01 | [2] -0.01 | [3] -0.002 | [4] 0.011 | [5] 0.036 | [6] -0.016 | [7] -0.028 | [8] -0.005 | IRAK-1-4 Inhibitor I -0.033 | ibrutinib -0.027 | [9] -0.035 | ralimetinib -0.001 | [10] 0.011 | [11] 0.017 | [12] 0 | [13] -0.06 | [14] -0.027 | [15] -0.012 | [16] 0.019

VPS16 (UniProt Q9H269)
inactive: erlotinib 0.059 | [1] 0.026 | [2] 0.048 | [3] 0.024 | [4] -0.03 | [5] 0.048 | [6] -0.075 | [7] 0.03 | [8] 0.023 | IRAK-1-4 Inhibitor I 0.025 | ibrutinib 0.009 | [9] 0.017 | ralimetinib -0.012 | [10] -0.038 | [11] -0.014 | [12] -0.015 | [13] -0.029 | [14] 0.019 | [15] 0.031 | [16] 0

USP34 (UniProt Q70CQ2)
UniProt Q70CQ2, sequence (Q70CQ2 whole entry, looked up): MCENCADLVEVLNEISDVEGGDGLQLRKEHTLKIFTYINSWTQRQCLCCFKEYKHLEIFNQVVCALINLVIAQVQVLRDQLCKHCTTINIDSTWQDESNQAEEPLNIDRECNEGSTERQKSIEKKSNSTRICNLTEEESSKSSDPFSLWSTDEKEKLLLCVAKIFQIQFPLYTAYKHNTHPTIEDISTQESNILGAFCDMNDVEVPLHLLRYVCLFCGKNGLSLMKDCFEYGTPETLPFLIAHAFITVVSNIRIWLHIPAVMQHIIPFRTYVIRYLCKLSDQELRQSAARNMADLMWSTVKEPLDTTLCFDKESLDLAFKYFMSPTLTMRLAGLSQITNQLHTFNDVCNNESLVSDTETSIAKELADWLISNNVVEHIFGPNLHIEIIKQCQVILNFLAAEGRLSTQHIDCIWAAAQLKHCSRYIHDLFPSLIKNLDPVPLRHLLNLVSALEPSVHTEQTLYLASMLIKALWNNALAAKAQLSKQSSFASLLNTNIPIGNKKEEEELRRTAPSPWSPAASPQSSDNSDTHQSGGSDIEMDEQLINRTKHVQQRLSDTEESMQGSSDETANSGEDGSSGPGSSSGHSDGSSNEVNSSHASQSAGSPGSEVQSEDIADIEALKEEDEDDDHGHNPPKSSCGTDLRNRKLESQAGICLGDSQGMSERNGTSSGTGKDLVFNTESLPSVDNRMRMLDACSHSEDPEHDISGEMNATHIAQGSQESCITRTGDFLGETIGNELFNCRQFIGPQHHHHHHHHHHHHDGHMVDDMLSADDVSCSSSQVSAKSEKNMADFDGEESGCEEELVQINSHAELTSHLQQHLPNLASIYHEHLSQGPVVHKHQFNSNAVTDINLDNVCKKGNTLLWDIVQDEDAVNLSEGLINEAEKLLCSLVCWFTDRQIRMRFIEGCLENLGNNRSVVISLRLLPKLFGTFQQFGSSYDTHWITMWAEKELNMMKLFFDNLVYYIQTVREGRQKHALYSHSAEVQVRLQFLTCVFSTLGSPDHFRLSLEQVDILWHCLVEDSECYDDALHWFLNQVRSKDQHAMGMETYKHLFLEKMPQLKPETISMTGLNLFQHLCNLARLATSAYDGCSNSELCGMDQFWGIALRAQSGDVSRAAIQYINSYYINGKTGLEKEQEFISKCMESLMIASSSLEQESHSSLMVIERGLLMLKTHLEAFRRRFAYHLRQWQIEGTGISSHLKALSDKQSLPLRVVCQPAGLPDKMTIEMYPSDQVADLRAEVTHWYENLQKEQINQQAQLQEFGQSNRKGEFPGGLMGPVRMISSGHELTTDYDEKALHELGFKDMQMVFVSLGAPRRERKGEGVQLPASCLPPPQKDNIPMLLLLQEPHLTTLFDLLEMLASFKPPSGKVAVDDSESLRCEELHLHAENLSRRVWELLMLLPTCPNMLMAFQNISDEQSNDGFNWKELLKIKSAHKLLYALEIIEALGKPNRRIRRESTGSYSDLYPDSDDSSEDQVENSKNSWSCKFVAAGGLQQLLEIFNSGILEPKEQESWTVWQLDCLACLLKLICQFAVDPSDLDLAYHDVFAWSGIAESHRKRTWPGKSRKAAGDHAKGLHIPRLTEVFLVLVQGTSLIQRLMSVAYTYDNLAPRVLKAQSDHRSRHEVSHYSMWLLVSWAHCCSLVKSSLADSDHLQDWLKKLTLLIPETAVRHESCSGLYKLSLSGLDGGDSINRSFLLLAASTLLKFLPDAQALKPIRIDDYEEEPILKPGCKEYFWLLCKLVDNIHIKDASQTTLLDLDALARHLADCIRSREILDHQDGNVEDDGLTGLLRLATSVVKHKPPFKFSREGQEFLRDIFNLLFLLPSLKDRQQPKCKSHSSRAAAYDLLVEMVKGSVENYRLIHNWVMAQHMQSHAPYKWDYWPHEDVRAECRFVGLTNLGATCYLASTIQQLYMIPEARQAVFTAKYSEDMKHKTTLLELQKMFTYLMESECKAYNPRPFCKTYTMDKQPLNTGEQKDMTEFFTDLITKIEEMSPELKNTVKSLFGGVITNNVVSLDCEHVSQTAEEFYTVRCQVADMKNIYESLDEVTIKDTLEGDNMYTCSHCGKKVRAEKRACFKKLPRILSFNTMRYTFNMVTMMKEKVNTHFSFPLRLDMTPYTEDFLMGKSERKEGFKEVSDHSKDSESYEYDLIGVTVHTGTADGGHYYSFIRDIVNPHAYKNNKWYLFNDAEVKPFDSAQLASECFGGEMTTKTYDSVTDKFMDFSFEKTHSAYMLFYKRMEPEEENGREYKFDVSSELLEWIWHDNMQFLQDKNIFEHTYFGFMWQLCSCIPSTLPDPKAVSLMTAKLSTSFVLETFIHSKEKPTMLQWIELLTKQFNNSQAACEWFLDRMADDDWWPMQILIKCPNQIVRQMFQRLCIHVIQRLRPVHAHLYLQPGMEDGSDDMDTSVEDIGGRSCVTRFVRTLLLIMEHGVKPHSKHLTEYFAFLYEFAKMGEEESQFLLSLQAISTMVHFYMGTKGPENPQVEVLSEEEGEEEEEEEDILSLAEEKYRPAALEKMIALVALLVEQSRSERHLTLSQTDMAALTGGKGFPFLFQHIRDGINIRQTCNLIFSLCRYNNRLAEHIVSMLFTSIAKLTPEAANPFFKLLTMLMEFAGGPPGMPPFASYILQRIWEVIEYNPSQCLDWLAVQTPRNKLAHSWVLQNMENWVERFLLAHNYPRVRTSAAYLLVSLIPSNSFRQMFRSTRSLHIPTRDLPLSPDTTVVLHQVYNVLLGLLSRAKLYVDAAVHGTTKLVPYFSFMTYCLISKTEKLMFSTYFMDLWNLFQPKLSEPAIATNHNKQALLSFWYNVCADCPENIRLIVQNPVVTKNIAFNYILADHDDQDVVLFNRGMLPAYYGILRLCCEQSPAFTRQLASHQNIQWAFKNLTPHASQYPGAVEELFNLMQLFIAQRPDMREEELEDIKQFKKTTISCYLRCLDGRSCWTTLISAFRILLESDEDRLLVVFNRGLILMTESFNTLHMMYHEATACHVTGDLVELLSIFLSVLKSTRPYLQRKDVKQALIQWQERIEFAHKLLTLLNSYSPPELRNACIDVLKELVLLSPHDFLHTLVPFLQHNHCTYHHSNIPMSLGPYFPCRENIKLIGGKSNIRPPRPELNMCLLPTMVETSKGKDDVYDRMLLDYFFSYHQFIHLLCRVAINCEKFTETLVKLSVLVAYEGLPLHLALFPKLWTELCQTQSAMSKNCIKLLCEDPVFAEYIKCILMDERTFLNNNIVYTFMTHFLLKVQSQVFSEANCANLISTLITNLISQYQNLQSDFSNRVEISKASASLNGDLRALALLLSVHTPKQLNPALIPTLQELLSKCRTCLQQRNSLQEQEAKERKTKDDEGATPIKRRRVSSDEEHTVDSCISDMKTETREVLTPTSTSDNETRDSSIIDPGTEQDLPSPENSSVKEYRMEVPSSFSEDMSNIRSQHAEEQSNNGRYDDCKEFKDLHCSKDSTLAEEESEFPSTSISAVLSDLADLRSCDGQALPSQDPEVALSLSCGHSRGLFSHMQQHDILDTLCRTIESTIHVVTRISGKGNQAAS
inactive: erlotinib 0.043 | [1] 0.018 | [2] -0.039 | [3] 0.029 | [4] -0.008 | [5] 0.012 | [6] -0.002 | [7] 0.003 | [8] 0.003 | IRAK-1-4 Inhibitor I -0.001 | ibrutinib 0.002 | [9] 0.006 | ralimetinib 0.011 | [10] -0.027 | [11] 0.001 | [12] -0.001 | [13] -0.032 | [14] 0.014 | [15] 0.026 | [16] 0

WDR41 (UniProt Q9HAD4)
inactive: erlotinib -0.071 | [1] -0.044 | [2] -0.021 | [3] 0.015 | [4] -0.027 | [5] -0.113 | [6] 0.031 | [7] -0.091 | [8] 0.049 | IRAK-1-4 Inhibitor I 0.029 | ibrutinib -0.163 | [9] -0.004 | ralimetinib 0.017 | [10] 0.088 | [11] -0.015 | [12] 0.03 | [13] -0.054 | [14] 0.164 | [15] -0.049 | [16] 0.015

XPNPEP1 isoform 3 (UniProt Q9NQW7)
UniProt Q9NQW7, sequence (Q9NQW7 whole entry, looked up): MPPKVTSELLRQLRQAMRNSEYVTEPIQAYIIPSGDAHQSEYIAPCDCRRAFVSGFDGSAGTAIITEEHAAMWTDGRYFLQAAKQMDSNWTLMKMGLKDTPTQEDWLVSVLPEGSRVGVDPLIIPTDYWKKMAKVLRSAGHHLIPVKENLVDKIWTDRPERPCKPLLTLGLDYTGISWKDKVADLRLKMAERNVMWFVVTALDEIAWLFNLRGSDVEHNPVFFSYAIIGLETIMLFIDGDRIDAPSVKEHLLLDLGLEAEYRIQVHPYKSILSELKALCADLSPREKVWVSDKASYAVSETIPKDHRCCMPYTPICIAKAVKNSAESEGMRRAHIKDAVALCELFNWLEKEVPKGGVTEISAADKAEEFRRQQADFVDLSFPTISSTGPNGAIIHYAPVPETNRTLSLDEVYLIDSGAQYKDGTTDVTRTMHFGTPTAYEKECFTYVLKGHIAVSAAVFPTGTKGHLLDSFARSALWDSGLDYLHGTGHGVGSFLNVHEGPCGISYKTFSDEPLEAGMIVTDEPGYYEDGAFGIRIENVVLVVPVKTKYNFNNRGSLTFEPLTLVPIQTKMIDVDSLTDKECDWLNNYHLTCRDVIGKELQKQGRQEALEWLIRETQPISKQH
inactive: erlotinib -0.001 | [1] 0.023 | [2] -0.019 | [3] 0.001 | [4] -0.007 | [5] -0.005 | [6] -0.011 | [7] -0.006 | [8] 0.005 | IRAK-1-4 Inhibitor I 0.009 | ibrutinib 0.012 | [9] -0.007 | ralimetinib 0.017 | [10] -0.026 | [11] -0.009 | [12] 0.007 | [13] -0.026 | [14] -0.025 | [15] -0.005 | [16] 0.002

USP3 (UniProt Q9Y6I4)
inactive: erlotinib -0.001 | [1] 0.05 | [2] 0.033 | [3] 0.031 | [4] 0.018 | [5] 0.011 | [6] 0.014 | [7] -0.037 | [8] 0.035 | IRAK-1-4 Inhibitor I -0.044 | ibrutinib 0.01 | [9] 0.048 | ralimetinib 0.042 | [10] -0.027 | [11] 0.014 | [12] 0.024 | [13] 0.011 | [14] -0.014 | [15] 0.016 | [16] -0.025

VPS33A (UniProt Q96AX1)
inactive: erlotinib 0.024 | [1] 0.005 | [2] 0.024 | [3] 0.035 | [4] 0.018 | [5] -0.006 | [6] -0.023 | [7] -0.025 | [8] 0.036 | IRAK-1-4 Inhibitor I 0.015 | ibrutinib 0.024 | [9] -0.01 | ralimetinib 0.039 | [10] 0.005 | [11] -0.003 | [12] 0.008 | [13] 0.013 | [14] 0.013 | [15] 0.043 | [16] -0.032

ZZEF1 (UniProt O43149)
inactive: erlotinib 0.008 | [1] -0.019 | [2] -0.012 | [3] 0.019 | [4] -0.012 | [5] -0.009 | [6] -0.017 | [7] -0.011 | [8] -0.009 | IRAK-1-4 Inhibitor I 0.017 | ibrutinib 0.018 | [9] -0.009 | ralimetinib -0.002 | [10] -0.057 | [11] -0.014 | [12] -0.005 | [13] -0.063 | [14] 0.023 | [15] 0.009 | [16] -0.005

VPS54 (UniProt Q9P1Q0)
inactive: erlotinib -0.018 | [1] -0.061 | [2] 0.059 | [3] -0.117 | [4] 0.213 | [5] -0.044 | [6] -0.114 | [7] -0.019 | [8] -0.079 | IRAK-1-4 Inhibitor I 0.036 | ibrutinib 0.048 | [9] -0.059 | ralimetinib -0.122 | [10] -0.267 | [11] -0.004 | [12] 0.038 | [13] 0.04 | [14] 0.144 | [15] 0.066 | [16] -0.037
